# Results as given in PubChem BioAssay.
# Calls of active or inactive are those of the source.
# Legend:
# [1] = tested on: Plasmodium falciparum Sir2 (PF13_0152, Sir2A); assay: Plasmodium falciparum Sir2A binding compounds – biochemical, small-molecule microarray, 635 nm fluorescence, primary screen (AID 1098); details: fluorescence 635 nm, higher = more signal;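 note: score merges spot fluorescence intensity with its signal-to-noise ratio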
# [2] = probe aDKK1 binding to arrayed compounds – biochemical, biotinylated probe, 635/667 nm fluorescence, primary screen (AID 1099); details: small-molecule microarray, higher = more signal;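 note: score merges 667nm spot fluorescence with signal to noise across triplicate slides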
# [3] = probe aCHRDL2 binding to arrayed compounds – biochemical, biotinylated probe, 635/667 nm fluorescence, primary screen (AID 1100); details: small-molecule microarray, higher = more signal
# [4] = change in splice reporter luminescence, either direction, cell-based, HEK293, spliceosome inhibition project, primary screen (AID 1101); details: HEK293 splicing luciferase reporter, 24 h, higher = more signal, called active from +8 up or from −8 down;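 note: HEK293 cells carrying a splicing-competent luciferase reporter gene; test concentration not given here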
# [5] = target: Fibroblast growth factor 10 (Homo sapiens) (UniProt O15520); assay: compounds binding fibroblast growth factor 10 – biochemical, small-molecule microarray, 635 nm fluorescence, primary screen (AID 1102); details: FGF10 binding, fluorescence 635 nm, higher = more signal
# Chain of Fibroblast growth factor 10 (Homo sapiens) (O15520 whole entry, looked up): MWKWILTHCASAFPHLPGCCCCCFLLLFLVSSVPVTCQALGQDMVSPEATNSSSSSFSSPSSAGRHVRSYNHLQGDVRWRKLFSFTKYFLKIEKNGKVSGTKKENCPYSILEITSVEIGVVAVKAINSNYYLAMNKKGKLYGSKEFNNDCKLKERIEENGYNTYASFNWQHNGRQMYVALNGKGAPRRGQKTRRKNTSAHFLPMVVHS
# [6] = tested on: glycogen synthase kinase-3 (GSK3A per assay name; protocol says GSK3B); assay: compounds binding glycogen synthase kinase-3 – biochemical, small-molecule microarray, 635 nm fluorescence, GSK3A, primary screen (AID 1103); details: fluorescence 635 nm, higher = more signal; note: the record names both GSK3A and GSK3B
# [7] = target: Epidermal growth factor receptor (Homo sapiens) (UniProt P00533); assay: compounds binding epidermal growth factor receptor – biochemical, small-molecule microarray, 635 nm fluorescence, primary screen (AID 1104); details: EGFR binding, higher = more signal;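 note: score merges 667 nm emission intensity with spot signal to noise over triplicate slides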
# Chain of Epidermal growth factor receptor (Homo sapiens) (P00533 whole entry, looked up): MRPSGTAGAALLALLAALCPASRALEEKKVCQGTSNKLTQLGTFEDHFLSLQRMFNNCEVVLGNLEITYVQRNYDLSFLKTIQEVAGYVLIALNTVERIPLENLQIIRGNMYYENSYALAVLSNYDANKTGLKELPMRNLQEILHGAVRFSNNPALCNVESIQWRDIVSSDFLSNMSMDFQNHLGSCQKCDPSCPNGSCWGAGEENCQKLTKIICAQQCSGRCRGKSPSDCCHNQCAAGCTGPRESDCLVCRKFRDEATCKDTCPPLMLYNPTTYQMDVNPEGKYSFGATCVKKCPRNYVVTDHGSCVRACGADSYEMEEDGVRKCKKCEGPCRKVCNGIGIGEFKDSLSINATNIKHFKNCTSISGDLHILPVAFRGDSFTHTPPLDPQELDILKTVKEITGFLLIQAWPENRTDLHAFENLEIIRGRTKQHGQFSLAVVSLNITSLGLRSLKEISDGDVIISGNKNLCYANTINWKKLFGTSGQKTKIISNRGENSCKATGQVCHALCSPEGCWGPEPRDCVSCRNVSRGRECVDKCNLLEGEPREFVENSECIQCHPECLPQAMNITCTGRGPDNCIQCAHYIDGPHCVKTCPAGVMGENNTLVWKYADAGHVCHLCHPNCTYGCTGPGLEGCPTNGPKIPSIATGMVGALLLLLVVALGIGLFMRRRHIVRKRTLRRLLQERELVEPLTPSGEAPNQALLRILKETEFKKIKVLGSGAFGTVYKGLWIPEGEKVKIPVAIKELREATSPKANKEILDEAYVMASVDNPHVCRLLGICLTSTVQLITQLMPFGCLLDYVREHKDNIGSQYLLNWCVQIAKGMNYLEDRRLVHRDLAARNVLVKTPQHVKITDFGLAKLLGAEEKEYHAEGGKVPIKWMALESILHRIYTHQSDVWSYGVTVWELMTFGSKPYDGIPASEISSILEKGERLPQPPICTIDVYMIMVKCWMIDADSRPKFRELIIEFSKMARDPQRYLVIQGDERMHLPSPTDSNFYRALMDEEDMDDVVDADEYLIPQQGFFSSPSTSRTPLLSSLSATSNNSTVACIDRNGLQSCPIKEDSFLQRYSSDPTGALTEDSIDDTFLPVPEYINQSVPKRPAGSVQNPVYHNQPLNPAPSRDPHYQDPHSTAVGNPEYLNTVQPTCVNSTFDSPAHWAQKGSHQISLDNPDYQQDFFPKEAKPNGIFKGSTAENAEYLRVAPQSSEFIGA
# [8] = target: Follistatin-related protein 3 (Homo sapiens) (UniProt O95633); assay: compounds binding follistatin-related protein 3 – biochemical, small-molecule microarray, 635 nm fluorescence, primary screen (AID 1105); details: FSTL3 binding, higher = more signal;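 note: score merges emission near 667 nm and signal to noise per printed spot across three slides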
# Chain of Follistatin-related protein 3 (Homo sapiens) (O95633 whole entry, looked up): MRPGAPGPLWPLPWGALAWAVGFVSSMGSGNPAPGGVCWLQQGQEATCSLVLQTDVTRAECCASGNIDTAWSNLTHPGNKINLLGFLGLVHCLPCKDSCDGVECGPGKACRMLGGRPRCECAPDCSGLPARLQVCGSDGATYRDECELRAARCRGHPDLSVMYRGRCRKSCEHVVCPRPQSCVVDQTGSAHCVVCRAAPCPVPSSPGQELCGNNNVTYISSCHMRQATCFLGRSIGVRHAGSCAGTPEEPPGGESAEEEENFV
# [9] = target: Dickkopf-related protein 1 (Homo sapiens) (UniProt O94907); assay: small molecules binding DKK1 protein – biochemical, small-molecule microarray, 635 nm fluorescence scan, primary screen (AID 1106); details: higher = more signal;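 note: score merges emission near 667 nm with signal to noise over three replicate slides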
# Chain of Dickkopf-related protein 1 (Homo sapiens) (O94907 whole entry, looked up): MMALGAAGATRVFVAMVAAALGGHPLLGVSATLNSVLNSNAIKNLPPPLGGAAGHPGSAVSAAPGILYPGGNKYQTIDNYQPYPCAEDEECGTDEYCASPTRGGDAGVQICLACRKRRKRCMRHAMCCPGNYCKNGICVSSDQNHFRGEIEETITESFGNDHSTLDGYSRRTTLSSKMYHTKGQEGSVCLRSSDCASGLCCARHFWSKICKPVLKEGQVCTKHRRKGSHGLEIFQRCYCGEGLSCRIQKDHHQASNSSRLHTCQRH
# [10] = tested on: Inhibin beta A chain (activin A); assay: small molecules binding activin A – biochemical, small-molecule microarray, 635 nm fluorescence scan, primary screen (AID 1107); details: INHBA, higher = more signal;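 note: mouse activin A protein probed at 4.33 µg/mL on printed slides; score merges bound-protein fluorescence near 667 nm with spot signal-to-noise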
# [11] = tested on: Human papillomavirus type 1a protein E7 (residues 44-93); assay: small molecules binding HPV E7 44-93 – biochemical, small-molecule microarray, residues 44-93, 635 nm fluorescence, primary screen (AID 1108); details: fluorescence 635 nm, higher = more signal;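 note: E7 fragment applied at 1 µg/mL in TBST for 1 h at 4 C; score combines spot fluorescence with its signal to noise ratio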
# [12] = hepatitis C replication reporter changes, two-sided – Huh7 cells, luciferase reporter, HCV replication inhibitor project, primary screen (AID 1109); details: Huh7 HCV replicon luciferase reporter, 48 h; higher = more signal;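 note: huh7 hepatoma cells harbouring a luciferase neomycin HCV replicon reporter; luciferase luminescence as measure of HCV replicon replication; test concentration not given here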
# [13] = target: Left-right determination factor 2 (Homo sapiens) (UniProt O00292); assay: small molecules binding LEFTY2 protein – biochemical, small-molecule microarray, 635 nm fluorescence scan, primary screen (AID 1110); details: higher = more signal
# Chain of Left-right determination factor 2 (Homo sapiens) (O00292 whole entry, looked up): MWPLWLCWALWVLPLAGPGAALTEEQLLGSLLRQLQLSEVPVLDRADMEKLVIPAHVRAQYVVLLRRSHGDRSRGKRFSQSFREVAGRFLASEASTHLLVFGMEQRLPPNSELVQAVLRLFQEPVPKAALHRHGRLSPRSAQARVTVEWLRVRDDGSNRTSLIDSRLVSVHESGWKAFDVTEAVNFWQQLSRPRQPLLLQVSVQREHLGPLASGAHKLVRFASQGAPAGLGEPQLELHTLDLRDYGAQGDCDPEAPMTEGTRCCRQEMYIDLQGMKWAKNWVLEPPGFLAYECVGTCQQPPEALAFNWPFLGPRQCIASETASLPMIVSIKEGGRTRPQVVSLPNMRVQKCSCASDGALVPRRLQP
# [14] = target: Calmodulin-1 (Homo sapiens) (UniProt P0DP23); assay: small molecules binding calmodulin-1 with EGTA – biochemical, small-molecule microarray, Cy5-labelled CALM1, profiling panel (AID 1111); details: Cy5-CALM1 binding fluorescence, higher = more signal;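 note: labelled calmodulin applied in Tris saline Tween buffer holding calcium plus EGTA and DTT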
# [15] = target: Calmodulin-1 (Homo sapiens) (UniProt P0DP23); assay: small molecules binding Ca-loaded calmodulin-1 – biochemical, small-molecule microarray, Cy5-labelled CALM1, plus calcium, artefact control for SMM control-protein annotation, profiling panel (AID 1112); details: Cy5-CALM1 binding fluorescence, higher = more signal;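 note: score merges spot fluorescence with signal to noise from triplicate slides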
# [16] = probe aWnt5a binding to arrayed compounds – biochemical, biotinylated probe, 635/667 nm fluorescence, primary screen (AID 1113); details: small-molecule microarray, higher = more signal;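 note: score merges 667 nm fluorescence intensity with signal-to-noise per printed feature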
# [17] = probe aShh binding to arrayed compounds – biochemical, biotinylated probe, 635/667 nm fluorescence, primary screen (AID 1114); details: small-molecule microarray, higher = more signal;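 note: probe is biotin-labelled aShh protein from a stem cell growth factor screen; measures binding of labelled protein to compounds printed on the slide; score merges feature fluorescence at 667 nm with signal-to-noise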
# [18] = probe aNog binding to arrayed compounds – biochemical, biotinylated probe, 635/667 nm fluorescence, primary screen (AID 1115); details: small-molecule microarray, higher = more signal;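 note: probe is biotinylated aNog protein used at 0.15 µg/mL for 1 h at 4 C; z-score combines 667 nm fluorescence of each spot with its signal to noise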
# [19] = target: Torsin-1A-interacting protein 1 (Homo sapiens) (UniProt Q5JTV8); assay: compound microarray binding of lysate hLAP1 – cell lysate, small-molecule microarray, COS7 lysate, 635/667 nm fluorescence, primary screen (AID 1116); details: 635 nm fluorescence, higher = more signal
# Chain of Torsin-1A-interacting protein 1 (Homo sapiens) (Q5JTV8 whole entry, looked up): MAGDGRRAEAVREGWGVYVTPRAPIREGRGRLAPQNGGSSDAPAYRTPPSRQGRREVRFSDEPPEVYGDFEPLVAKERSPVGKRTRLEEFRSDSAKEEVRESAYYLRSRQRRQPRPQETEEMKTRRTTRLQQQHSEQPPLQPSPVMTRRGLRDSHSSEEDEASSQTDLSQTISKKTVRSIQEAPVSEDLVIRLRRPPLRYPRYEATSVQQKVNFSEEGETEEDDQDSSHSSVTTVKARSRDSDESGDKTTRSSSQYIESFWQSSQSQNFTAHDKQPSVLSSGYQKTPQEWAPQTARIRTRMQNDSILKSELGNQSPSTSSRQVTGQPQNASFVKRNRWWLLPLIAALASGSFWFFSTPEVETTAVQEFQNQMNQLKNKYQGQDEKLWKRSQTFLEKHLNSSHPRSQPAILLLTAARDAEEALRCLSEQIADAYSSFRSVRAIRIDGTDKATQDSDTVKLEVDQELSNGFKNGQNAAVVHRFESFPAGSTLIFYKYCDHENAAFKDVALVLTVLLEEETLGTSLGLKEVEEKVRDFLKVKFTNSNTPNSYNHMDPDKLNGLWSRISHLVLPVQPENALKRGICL
# [20] = target: Alpha-bungarotoxin (Bungarus multicinctus) (UniProt P60615); assay: compounds binding labelled alpha-BTX control protein – biochemical, small-molecule microarray, Alexa647 label, 635/667 nm fluorescence, artefact control for SMM control protein annotation, profiling panel (AID 1117); details: alpha-BTX-A647 binding fluorescence, higher = more signal
# Chain of Alpha-bungarotoxin (Bungarus multicinctus) (P60615 whole entry, looked up): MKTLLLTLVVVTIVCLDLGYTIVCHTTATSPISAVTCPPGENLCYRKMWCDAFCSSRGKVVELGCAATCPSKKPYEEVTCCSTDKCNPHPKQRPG
Structure (SMILES),composite z-score [1],composite z-score [2],composite z-score [3],z-score [4],composite z-score [5],composite z-score [6],composite z-score [7],composite z-score [8],composite z-score [9],composite z-score [10],composite z-score [11],z-score [12],composite z-score [13],composite z-score [14],composite z-score [15],composite z-score [16],composite z-score [17],composite z-score [18],composite z-score [19],composite z-score [20]
[N-]=[N+]=NCc1ccccc1C[C@@]1(C(=O)N2CCOCC2)N=C(c2ccc(OCCCO)cc2)O[C@@H]1c1ccccc1,0.511,0.881,1.18,-0.691 (inactive),1.03,1.28,0.0805,-0.14,-0.519,0.686,1.45,-3.27,0.285,1.83,0.997,0.0597,0.412,-0.549,2.09,0.916
COCCOC(=O)N1C(=O)[C@@]2(c3ccccc31)[C@H](C(=O)N1CCN(c3ncccn3)CC1)[C@H]1C(=O)O[C@H](c3ccccc3)[C@H](c3ccccc3)N1[C@@H]2c1ccc(O)cc1,1.59,0.184,0.573,0.554 (inactive),0.745,0.53,0.0611,-0.11,0.278,-0.66,0.97,-1.57,0.256,0.949,0.166,-0.0735,0.191,0.893,0.482,1.72
C=CCC(OC(C)=O)[C@@H]1[C@@H](N(Cc2cccc3ccccc23)C(=O)Cc2ccc(OC)cc2)c2cc(OCCCO)ccc2N1C(=O)c1ccc2ccccc2n1 (stereo not given in full),-0.316,-0.0805,0.144,-0.326 (inactive),0.103,-0.135,0.124,0.484,-0.0462,1.33,0.26,-0.043,0.172,0.0729,0.259,0.0132,-0.17,-0.456,0.307,0.472
CCOC(=O)C[C@H]1[C@H](OC(=O)c2ccc(C(=O)c3ccccc3)cc2)[C@@H](NC(=O)Cc2ccc(OC)cc2)c2cc(OCCCO)ccc2N1C(=O)c1ccccc1,-0.186,0.0467,0.521,-0.449 (inactive),0.281,-0.0732,0.12,-0.0059,0.0251,0.643,0.41,-1.15,0.117,0.0574,0.425,0.112,-0.237,0.0775,0.516,0.168
COc1ccccc1CN1C(=O)c2ccccc2[C@@]2(Cc3ccccc3N(CC(F)(F)F)C2=O)[C@@H]1c1ccc(CO)cc1,0.144,-0.435,-0.167,1.49 (inactive),0.507,0.524,0.414,0.614,0.564,1.03,0.802,-0.521,0.244,-0.504,-0.723,0.13,-0.308,1.68,-0.0328,0.118
CCCCCCc1nc(-c2cc(C)c(OC)c(C)c2)c(C)c2c1[Si](C(C)C)(C(C)C)OC2,-0.17,0.101,-0.178,-1.9 (inactive),-0.722,-0.644,0.202,-0.0761,0.0434,0.737,-0.226,0.791,-0.0571,-0.357,0.34,-0.0445,0.184,0.116,-0.116,-0.0116
